# Screens deposited in PubChem by Broad Institute.
# NOMO-1 viab: STK33 inhibitor candidate reducing NOMO-1 cell viability; hit rate 7.5% among 37,000; inhibition, % (test concentration not listed); NOMO-1 AML viability, CellTiter-Glo luminescence, 72 h; in the data active means inhibition above about 80%; inconclusive means no clear call, values can overlap the other calls
# Hedgehog inh: Sonic Hedgehog pathway inhibition; inhibition, % (no concentration beside the values); Shh-LIGHT2 Gli-luciferase reporter, 30 h; hit rate 2.1% among 22,000;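 active means mean inhibition across valid replicates above about 65%, limit read from the data; inconclusive means mean under the limit, yet half or more replicates past it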;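 further: pathway switched on by Shh-conditioned medium diluted 1 in 25 in low serum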
# MITF inh: MITF inhibition. TRPM1 promoter luciferase, luminescence, 24 h. inhibition, % (no concentration beside the values). hit rate 0.28% among 37,000. AID 2240; in the data active means inhibition above about 85%; inconclusive means no clear call, values can overlap the other calls; inactive means below about 68%;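 further: human melanocyte line stably carrying TRPM1 promoter luciferase reporter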
# Starred values were filed as active, the others as inactive; ? = inconclusive; · = not tested or not shown. Hits are enriched below; roughly 8.1% of the tested compounds scored in any of these assays.
SMILES,NOMO-1 viab,Hedgehog inh,MITF inh
O=c1cc(-c2ccccc2)oc2c(O)c(O)ccc12,101.0*,-1.0,-35.1
C[C@@H]1CN([C@H](C)CO)C(=O)c2cccc(NC(=O)Nc3ccc(C(F)(F)F)cc3)c2O[C@H]1CN(C)C(=O)Nc1ccc2c(c1)OCO2,115.6*,-0.6,39.9
Cc1ccc(N(CC(O)Cn2c3ccccc3c3ccccc32)S(C)(=O)=O)cc1 (centres undefined),43.8,·,31.5
CCOc1ccc2nc(NCCCO)[nH]c2c1,21.3,·,-2.1
C[C@@H]1CN([C@H](C)CO)C(=O)c2cc(NC(=O)Nc3ccc(F)cc3)ccc2O[C@@H]1CN(C)Cc1ccc(C(F)(F)F)cc1,?,·,59.0
COc1cc(Cc2nccc3cc(OC)c(OC)cc23)c(NC(=O)c2cc(F)c(F)cc2Cl)cc1OC,15.8,·,-0.2
CCCn1nnc(NC(=O)COc2ccc(Br)cc2)n1,-16.6,·,-14.1
Cc1ccc(S(=O)(=O)Nc2ccc3c(c2)C(=O)N([C@H](C)CO)C[C@@H](C)[C@@H](CN(C)Cc2ccc(C(=O)Nc4ccccc4N)cc2)O3)cc1,110.2*,·,24.5
C=C1C(=O)O[C@@H]2C3C(=C(C)[C@@H](O)[C@@H](OC(=O)/C(=C/C)COC(C)=O)[C@@H]12)C(=O)[C@H]1O[C@@]31C (some centres undefined),118.9*,72.3*,58.0
CCOc1ccc(NC(=O)C(C)Sc2nc3ccc(F)cc3[nH]2)cc1 (centres undefined),24.6,·,-14.0
Cn1c(=O)c2c(nc(NCc3cccnc3)n2Cc2cccc(Br)c2)n(C)c1=O,?,·,10.5
COc1ccc(CN(C)C[C@H]2Oc3ccc(NS(=O)(=O)c4ccccc4)cc3C(=O)N([C@@H](C)CO)C[C@@H]2C)cc1,10.6,·,-7.9
Cc1ccc2oc(C(=O)Nc3sc4c(c3C(=O)NC3CCS(=O)(=O)C3)CCC4)c(C)c2c1 (centres undefined),105.8*,·,11.5
Cc1ccc(-c2csc3nc4c5ccccc5c(NCCCN5CCOCC5)nn4c(=O)c23)cc1,113.7*,·,-34.6
C[C@@H]1CN([C@@H](C)CO)C(=O)c2cccc(NC(=O)CCCCCC(=O)Nc3ccccc3N)c2O[C@@H]1CN(C)Cc1ccc(C(F)(F)F)cc1,118.8*,·,33.3
COc1cc2c(c(OC)c1OC)C[C@H]1COC(=O)[C@@H]1Cc1c-2cc(OC)c(OC)c1OC,·,67.2*,·
C[C@@H]1CN([C@@H](C)CO)C(=O)Cc2cc(NC(=O)Nc3cccc4ccccc34)ccc2O[C@@H]1CN(C)Cc1ccc(-c2ccccc2)cc1,51.6,26.3,-2.1
COc1cccc2c1C(=O)c1ccc3c(c1C2=O)C(=O)CC(C)(O)C3 (centres undefined),92.7*,-59.1,-13.6
CCn1c(SCC(=O)Nc2ccc(C)cc2C)nnc1-c1cccs1,-4.8,·,-8.0
Cc1ccc(C(O)(CO)CO)c(O)c1,·,7.0,·
C[C@@H]1CN([C@@H](C)CO)C(=O)c2cc(NS(=O)(=O)c3cccs3)ccc2O[C@@H]1CN(C)C(=O)Nc1ccc2c(c1)OCO2,24.1,-9.0,11.2
O=C1C[C@H](c2ccc(O)cc2)Oc2c1c(O)cc(O)c2[C@@H]1C(=O)c2c(O)cc(O)cc2O[C@H]1c1ccc(O)cc1,·,-33.4,·
CC(=O)c1cccc(NC(=S)NCc2cccnc2)c1,15.2,·,-6.2
CCOC(=O)c1cc(NC(=O)CSc2nc3ccccc3[nH]2)ccc1Cl,100.5*,·,-1.3
Clc1ccc2ncnc(NCc3ccc4c(c3)OCO4)c2c1,82.5*,62.4,45.4
SMILES,NOMO-1 viab,Hedgehog inh,MITF inh
O=C(CSc1ccccn1)Nc1cccc(F)c1,-4.6,·,-49.8
N#CC(C(=O)c1cccs1)=C1SCCCS1,39.0,-22.5,-56.0
O=C1c2ccccc2C(=O)N1CC12CC3CC(CC(C3)C1)C2,98.4*,·,4.8
CS(=O)(=O)N(CC(=O)Nc1ccc(Br)c(Cl)c1)c1ccc(F)c(Cl)c1,31.6,·,2.3
C[C@@H]1CN([C@H](C)CO)C(=O)c2cc(NC(=O)CCC(F)(F)F)ccc2O[C@H]1CN(C)Cc1ccc(C(=O)Nc2ccccc2N)cc1,44.7,·,-2.0
CC(C)(C)c1ccc(OCC(=O)Nc2ccccc2-c2nc3ccccc3s2)cc1,4.7,·,-52.2
